{"source": "PubChem BioAssay AID1645879", "about": "(National Center for Advancing Translational Sciences (NCATS), 2021)", "note": "Records with an inconclusive call do not appear. The source made the active and inactive calls. Calls follow the shape of the dose curve; as a rule, active = well fitted inhibition curve with a large enough effect; inconclusive = small, poorly fitted or top-dose-only effect; inactive = no such curve, though single readings can be large or run the other way."}
{"assay": "Counterscreen qHTS assay for inhibitors of N-terminal methyltransferase 1 (NTMT1): SPKRIA Counterscreen Assay", "details": "biochemical qHTS; series mostly up to 99.2 µM", "excerpt": "Assay Submitter (PI): Rong Huang Ph.D,\nPurdue University, West Lafayette, IN 47907\nThe N-terminal methytransferase 1 is the first methyltransferase that methylates protein alpha-N-amines and plays an important role in regulating cell mitosis, chromatin interactions and DNA repair. It is observed to be over-expressed in various cancer patient tissues like malignant melanoma and colorectal cancer tissues. Knockdown of NTMT1 in cancer cells causes cell mitotic defects and enhances sensitivity to DNA damaging chemotherapeutics. […] These critical cellular processes in which NTMT1 is implicated, coupled with emerging links to cellular dysfunction, strengthen the inference that NTMT1 is a compelling novel anticancer target. Progress have been made in understanding the molecular properties of NTMT1 and the biological consequences of protein alpha-N-terminal methylation, but there are no specific small molecule probes available for NTMT1 to fully characterize its MTase activity. To address this unmet need, a panel of assay is created and established to enable quantitative high-throughput screening (qHTS) for novel, potent, and selective small molecule NTMT1 inhibitors. Two orthogonal qHTS that use different reagents (ThioGlo vs. MTaseGlo) are developed for primary robotic screening against the NCATS chemical library of more than 400,000 small molecules. Identified inhibitors are reacquired, validated, and further characterized.\nMTaseGlo Assay is a luminescence screen that measure the activity of methyltransferases based on the reaction product S-adenosyl homocysteine (SAH). The substrate SAM is converted to SAH upon enzyme activation. MTase-Glo reagent and detection solution convert SAH to ATP and measure the light from the luciferase reaction. Nicotinamide N-methyltransferase (NNMT) is a cystolic enzyme that catalyzes the transfer of a methyl group from the co-factor SAM onto the substrate, nicotinamide (NA) to form 1-methyl-nicotinamide (MNA) and SAH. NNMT MTaseGlo assay is used as a counterscreen to evaluate selectivity of identified inhibitors.\nSPKRIA and Ac-RCC-10 control is provided by the Huang laboratory.\nPROTOCOL TABLE; SEQUENCE No. (e.g., 1, 2, 3, etc.); […] (e.g., Cells, Incubation, Reagent, etc.); VALUE; DESCRIPTION\n1; Reagent; 3 uL; dispense assay buffer.\n2; Compound; 23 nL; pin compounds and control into the assay plate.\n3; Time; 15 min; room temperature incubation.\n4; Reagent; 1 uL; dispensed [4x] substrate or buffer.\n5; Time; 30 min; incubate at room temperature.\n6; Reagent; 1 uL; dispense MTase-Glo Reagent (R).\n7; Time; 30 min; incubate at room temperature.\n8; Reagent; 5 uL; dispense [1x] MTase-Glo Detection Solution to allow for ADP to be converted to ATP.\n9; Centrifugation; 1,000 RPMs; assay plates were centrifuged.\n10; Incubation; 30 min; room temperature.\n11; Detection; Luminescence; ViewLux plate reader (clear filter, 10 second exposure).\nNOTES (numbers refer to Sequence numbers above; values are from representative experiments)\n1; Dispense the assay buffer into Greiner 1536-well black / solid bottom assay plate (Greiner Bio One, Monroe, NC).\n2; Pin control inhibitor Ac-RCC1-10 at a final concentration range of 234 nM to 143 uM using a Wako Pin Tool (Wako Automation USA) equipped with a 1536-slotted pin array (Wako Automation, Richmond, VA). Pin compound library into the assay plates (columns 5 - 48) at a final concentration range of 97 nM to 250 uM.\n3; Incubate the assay plates at room temperature.\n4; Dispense 1 uL of substrate SPKRIA solution (final concentration 1 uM) or 1 uL buffer was added to the wells bringing the final assay volume to 4uL. The assay plate was covered with metal lids.\n5; Incubate the assay plate at room temperature.\n6; Dispense 1 uL of 5x MTase-Glo Reagent in the assay plate.\n7; Incubate at room temperature to allow for SAH to be converted to ADP\n8; Dispense 5 uL of 5x MTase-Glo Detection Solution in the assay plate to allow for ADP to be converted to ATP.\n9; Assay plates were centrifuged for 15 seconds.\n[…]"}
{"smiles": "CN(C)CCc1c[nH]c2cccc(O)c12", "outcome": "inactive"}
{"smiles": "C[C@]12CCC(=O)C=C1CC[C@@H]1[C@@H]2CC[C@@]2(C)[C@H]1CC[C@]2(C)O", "outcome": "inactive"}
{"smiles": "C[C@@H]1CC2=CC(=O)CC[C@@H]2[C@H]2CC[C@@]3(C)[C@@H](CC[C@]3(C)O)[C@@H]21", "outcome": "inactive"}
{"smiles": "C[C@]12CC[C@H]3[C@@H](CCC4=CC(=O)CC[C@@H]43)[C@@H]1CC[C@@H]2O", "outcome": "inactive"}
{"smiles": "C=CC[C@]1(O)CC[C@H]2[C@@H]3CCC4=CC(=O)CCC4=C3C=C[C@@]21C", "outcome": "inactive"}
{"smiles": "CC[C@]1(O)CC[C@H]2[C@@H]3CCC4=CCCC[C@@H]4[C@H]3CC[C@@]21C", "outcome": "inactive"}
{"smiles": "CCc1cc(OC)c(C[C@H](C)N)cc1OC", "outcome": "inactive"}
{"smiles": "C[C@H](N)C(=O)c1ccccc1", "outcome": "inactive"}
